Most compounds without a hit are left out; they make up all but 4.1% or so of the library.
hcDAF12 agonist – activators of H. contortus DAF-12 nuclear receptor | HEK293 hcDAF-12 lit1-tk-luc reporter, luminescence; 0% DMSO, 100% Δ7-dafachronic acid | activation, % at 6.8 µM | hit rate 1.4% among 370,000 | AID 652067;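 active = activation above the mean of all tested compounds plus 3 SD, cut at about 5.5% in these data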
PolyA inhibitor – yeast polyadenylation inhibition; S. cerevisiae SKY197-pL101 polyadenylation reporter, beta-gal luminescence; efflux-impaired pdr1/pdr3 knockout yeast; score 100 = 6 SD above DMSO; activity score, % at 12 µM; hit rate 0.02% among 300,000; AID 1875;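 active = lowest replicate activity score at least 50, where 100 means six control SD above control mean; inconclusive = lowest score under 50 but half or more replicates reach 50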;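 also: yeast exposed to compound for 9 h at 30 °C; higher score means more reporter readthrough which indicates perturbed polyadenylation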
DAX1 inh-1 – NR0B1 (DAX1) inhibition. hit rate 0.99% among 340,000. P51843. inhibition, % at 6.75 µM. AID 504766. HEK293 Gal4-DAX1 luciferase reporter, luminescence;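 active = inhibition above the mean over all tested compounds plus 3 SD, cut at about 4.2% in these data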;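 also: inhibition shows as a rise in luminescence from relieved DAX1 repression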
Target sequence (P51843 207-470 limits assumed): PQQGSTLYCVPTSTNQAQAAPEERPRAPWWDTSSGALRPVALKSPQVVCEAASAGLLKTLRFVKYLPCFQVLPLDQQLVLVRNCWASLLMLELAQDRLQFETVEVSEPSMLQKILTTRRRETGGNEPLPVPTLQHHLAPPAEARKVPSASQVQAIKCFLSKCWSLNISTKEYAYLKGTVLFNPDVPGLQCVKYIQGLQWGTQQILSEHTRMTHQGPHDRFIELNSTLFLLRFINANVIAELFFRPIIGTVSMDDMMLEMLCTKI
DAX1 inh-2 – DAX1 (NR0B1) inhibition, primary screen. HEK293T StAR-luciferase reporter, SF-1/DAX-1 repression relief. inhibition, % at 6.8 µM. hit rate 1.1% among 370,000. AID 652010;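 active = inhibition above the mean over all tested compounds plus 3 SD, cut at about 3.6% in these data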;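 also: higher inhibition means more luminescence from relief of DAX-1 repression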
ssDAF-12 act – S. stercoralis DAF-12 activation, primary screen. activation, % at 6.8 µM. HEK293 ssDAF-12/GRIP1 lit1-tk-luc reporter, luminescence; % of 3 µM dafachronic acid response. hit rate 1% among 370,000. AID 652126;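 active = activation above the mean over all tested compounds plus 3 SD, cut at about 0.9% in these data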
hgDAF12 agonist – agonists of H. glycines DAF-12 nuclear receptor. HEK293 GAL4-hgDAF12 UAS-luciferase reporter, agonist luminescence; normalized to butyrate control. activation, % at 6.8 µM. hit rate 1.8% among 370,000. AID 687014;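 active = activation above a cutoff set at the mean of all screened compounds plus 3 SD, cut at about 10% in these data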
A number is an active result; – = inactive; ? = inconclusive; · = no result shown.

SMILES	hcDAF12 agonist	PolyA inhibitor	DAX1 inh-1	DAX1 inh-2	ssDAF-12 act	hgDAF12 agonist
CC(c1ccc(F)cc1)n1cc(C(=O)NCc2ccccn2)nn1 (stereo not drawn)	–	–	–	–	–	–
Cc1ccc(C(=O)CSc2nnc3ccccn23)c(C)c1	5.7	–	–	4.4	–	10.7
CCOC(=O)Cc1csc(-n2sc3ccccc3c2=O)n1	6.3	–	–	–	–	–
Cc1noc(C)c1NC(=O)N(C)C[C@H]1Oc2ccc(NC(=O)Cn3cnnn3)cc2C(=O)N([C@H](C)CO)C[C@@H]1C	–	·	–	–	–	–
CCN(C(=S)NC(=O)c1ccccc1Br)C1CCCCC1	–	–	–	–	–	–
COC(=O)c1ccccc1NC(=O)c1cnc2sccn2c1=O	–	–	–	–	–	–
Cc1cccc2c(N=O)c(O)n(CCc3ccccc3)c12	–	–	–	–	–	–
Cc1cccc(C(=O)NCC(=O)NNC(=O)c2ccccc2O)c1	6.1	–	–	–	–	–
COC(=O)c1cc2c(c3c4cc(C)ccc4n(S(=O)(=O)c4ccc(C)cc4)c13)C(=O)N(Cc1ccc(C(F)(F)F)cc1)C2	–	·	·	–	–	–
CC(=O)Nc1ccccc1C(F)(F)F	–	–	4.3	–	–	–
C=CCN1[C@@H](C)[C@H](c2ccccc2)Oc2cccc(N3CCCC3)c2S1(=O)=O	–	·	·	–	–	–
COc1ccccc1/C=C\C(=O)NCC(=O)N/N=C(/C)c1cccc([N+](=O)[O-])c1	–	–	–	–	–	–
O=C1CCC[C@@H]2Cc3nc4ccc(O)cc4cc3[C@@H]3CCN1[C@H]23	–	·	–	–	–	–
Cc1c(Cl)c([N+](=O)[O-])nn1CC(=O)N1CCN(Cc2ccccc2)CC1	–	–	4.4	–	–	–
Cc1cc(C(=O)Nc2ccc(F)cc2C)n(-c2ccccc2)n1	–	–	5.0	–	–	–
COc1ccc2nc(SC)c(C#N)cc2c1	–	–	–	–	–	–
CCn1cc(Br)c(C(=O)Nc2ccc(Cl)cc2Cl)n1	–	–	–	–	1.0	–
N#Cc1ccc(NC(=O)OC2CC3CC2[C@H]2CCCCN2C3)cc1 (stereo partly drawn)	–	·	·	–	–	–
CC(C)c1ccc(NC(=O)Nc2nc(CN)cs2)cc1	–	·	·	–	–	11.8
Cc1ccc(-c2nn(-c3ccccc3)cc2/C=N/NC(=O)c2ccc(Br)o2)cc1	–	–	–	–	–	–
CC1CN(C(=S)Nc2ccccc2C(F)(F)F)CC(C)O1 (stereo not drawn)	–	–	–	–	–	–
CC1CCCC(NC(=O)CNC(=O)c2cccs2)C1C (stereo not drawn)	–	–	5.2	–	–	–
S=C(NN=C1C2CC3CC(C2)CC1C3)Nc1ccccc1	6.1	–	–	–	1.2	–
O=C(Nc1ccc(C(=O)N2CCCCC2)cc1)[C@H]1O[C@@H](n2ccc(=O)[nH]c2=O)[C@H](O)[C@@H]1O	–	·	·	3.7	–	–
O=C(COc1ccc(CO)cc1Cl)Nc1ccc(F)cc1	–	–	–	–	–	11
SMILES	hcDAF12 agonist	PolyA inhibitor	DAX1 inh-1	DAX1 inh-2	ssDAF-12 act	hgDAF12 agonist
Cc1cc(=O)nc2c3ccccc3n(C(C)C(=O)NCCN3CCOCC3)n12 (stereo not drawn)	–	–	–	–	–	–
Cc1nc2sc(C(N)=O)c(N)c2c(C)c1CC(=O)c1ccccc1	–	–	–	–	–	12.4
Clc1cccc(-c2ccc(-c3nc4ccccn4c3NCc3ccccc3)cc2)c1	–	·	–	–	1.8	–
CC(C)(C)S(=O)(=O)N1C[C@H]2CC(=O)C=C2[C@@H]1CCO	–	·	·	–	–	–
O=C(/C=C\c1ccccc1[N+](=O)[O-])Nc1ccccc1	–	–	–	–	–	11
CCN(CC)S(=O)(=O)c1ccc(C)c(C(=O)Oc2cccc(-c3cnc4ccccc4n3)c2)c1	–	–	–	–	–	–
O=C(COc1ccccc1F)Nc1ccc2c(c1)CCC2	–	·	–	3.7	–	14.9
O=C(CCc1c[nH]c2ccccc12)N1CCN(S(=O)(=O)c2ccc(F)cc2)CC1	–	·	–	–	–	–
COc1ccc(Cc2c(-c3ccccc3)nc3c4ccccc4ccn23)c(C)c1	5.6	·	·	–	–	–
CCN(Cc1cc(=O)[nH]c2ccccc12)C(=O)c1ccc(C)cc1	–	–	–	–	1.8	–
CN1CCN(CC(=O)NN(Cc2ccccc2)c2ccccc2)CC1	–	–	4.5	–	–	–
CCN(CC)C(=O)N1CCC(NC(=O)c2ccccc2)CC1	–	–	4.7	–	–	–
O=C(CSc1nnc(-c2ccc(O)cc2)o1)Nc1ccc2c(c1)OCCO2	–	–	–	3.6	–	–
COc1ccc2c(C(=O)c3ccc(C)cc3)n(Cc3ccc(C(N)=O)cc3)[n+]([O-])c2c1	11	·	–	–	2.1	–
CCn1c2ccccc2c2cc(NC(=O)COC(=O)c3cc(F)ccc3F)ccc21	–	·	·	–	–	–
CN(C)N=Nc1ccc(-c2cn(Cc3ccccc3)cn2)cc1	–	–	–	–	1.0	–
CC1(C(=O)NNC(=O)c2cccc([N+](=O)[O-])c2)CC1(Br)Br (stereo not drawn)	–	–	–	–	–	–
CCCC[C@H]1C2CC(OC(=O)Nc3cccc(Cl)c3)C(C2)[C@H]2CCCCN21 (stereo partly drawn)	–	·	·	–	–	–
Cc1cc(NC(=O)CSc2nc3c(sc4ccccc43)c(=O)n2CCCN2CCOCC2)n[nH]1	–	–	–	–	–	11
Cc1cc(NC(=O)c2ccc(Cl)cc2)no1	–	–	–	–	–	10.6
COc1cccc(N(C)C(=O)[C@@H](C)[C@@H](O)c2ccc(C(C)=O)cc2)c1	–	·	·	–	–	–
CCN1C(=O)[C@H]2[C@@H](c3ccc(C)cc3)N[C@]3(CCCN(Cc4cccn4C)C3=O)[C@H]2C1=O	–	·	–	–	–	–
CC(=O)c1ccc(N=Nc2c(C)[nH][nH]c2=O)cc1	–	–	5.5	–	–	–
Cc1cc(C)n2nc(SCc3nc4ccccc4[nH]3)nc2n1	–	–	4.5	–	–	–
c1coc(-c2nc(-c3ccncc3)no2)c1	–	–	–	–	1.7	13
Clc1cccc(Cc2c(-c3ccccc3)nc3c4ccccc4ccn23)c1	–	·	·	–	–	–

Assay outcomes: PubChem BioAssay, several laboratories
